Assay outcomes: PubChem BioAssay, National Center for Advancing Translational Sciences (NCATS)
The list is not random: actives were taken first. Their share in the collection is about 17%.
TDP1 inh: qHTS Assay for Inhibitors of Tyrosyl-DNA Phosphodiesterase (TDP1). recombinant TDP1, AlphaScreen DNA substrate cleavage. 350,000 tested, 0.28% active. Tyrosyl-DNA phosphodiesterase 1 (Homo sapiens), Q9NUW8. Potency, µM (titrated, usually from 130 µM), for the others: at the top dose activity change, negative = inhibition, usual class: inhibitors; also: % is scaled to controls: 0 for no effect and ±100 for the full control effect; nearly all actives have a fitted effect of over 40% in size
Target sequence (Q9NUW8 whole entry, looked up): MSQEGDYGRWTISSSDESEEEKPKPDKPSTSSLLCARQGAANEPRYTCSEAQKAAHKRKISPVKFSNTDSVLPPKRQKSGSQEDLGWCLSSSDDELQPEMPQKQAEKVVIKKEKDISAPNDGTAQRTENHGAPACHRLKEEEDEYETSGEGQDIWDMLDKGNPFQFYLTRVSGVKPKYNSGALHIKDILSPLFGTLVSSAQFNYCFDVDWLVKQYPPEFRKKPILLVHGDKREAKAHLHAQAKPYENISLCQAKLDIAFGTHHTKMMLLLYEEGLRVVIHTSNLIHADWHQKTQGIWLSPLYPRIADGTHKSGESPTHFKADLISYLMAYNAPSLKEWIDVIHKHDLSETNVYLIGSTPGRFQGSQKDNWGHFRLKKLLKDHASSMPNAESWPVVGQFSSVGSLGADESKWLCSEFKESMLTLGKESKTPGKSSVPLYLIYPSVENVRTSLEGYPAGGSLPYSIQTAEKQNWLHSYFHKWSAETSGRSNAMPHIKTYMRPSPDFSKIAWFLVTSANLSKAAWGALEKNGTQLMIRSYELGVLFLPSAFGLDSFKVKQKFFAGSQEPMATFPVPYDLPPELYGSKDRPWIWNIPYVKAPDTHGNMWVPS
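E. coli-derived human Tdp1, 1 nM final. Cpd preinc 15 min RT; substrate 15 nM final, 5 min RT; AS bead mix 10 ug/ml final, 10 min RT. Signal loss = tyrosine-FITC cleavage. No-enzyme wells = max signal.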
TDP1 cell CPT: qHTS for Inhibitors of human tyrosyl-DNA phosphodiesterase 1 (TDP1): qHTS in cells in presence of CPT | chicken DT40 Tdp1-/-;hTDP1 cells + 20 nM CPT, ATP luminescence, 48 h | Potency, µM (doses to about 46.2 µM), for the others: at the highest dose activity change, negative = growth inhibition, actives largely listed as inhibitors | 420,000 tested, 12% active | AID 686979, 2013; also: % is scaled to controls: 0 for no effect and ±100 for the full control effect; nearly all actives have a fitted effect of over 55% in size
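Chicken DT40 Tdp1-/- cells complemented with human TDP1, 400 cells/well, exposed to compounds plus 20 nM camptothecin for at least 48 h at 37 C; viability read as ATP content by CellTiter-Glo luminescence.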
TDP1 cell noCPT: qHTS for Inhibitors of human tyrosyl-DNA phosphodiesterase 1 (TDP1): qHTS in cells in absence of CPT; DT40 Tdp1-/- hTDP1 cells, no CPT, ATP luminescence, 48 h; Potency, µM (top dose mostly 46.2 µM), for inactives: top-dose activity change, negative = growth inhibition, hits mostly inhibitors; 420,000 tested, 15% active; AID 686978, 2013; also: % is scaled to controls: 0 for no effect and ±100 for the full control effect; nearly all actives have a fitted effect of over 55% in size
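A cellular qHTS used chicken DT40 cells lacking endogenous Tdp1 but carrying stably transfected human TDP1. Compounds were applied without camptothecin, and cell growth kinetics were judged by ATP-dependent luminescence after ≥48 hr.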
ClpP mod: qHTS Assay for Activators of ClpP; ATP-dependent Clp protease proteolytic subunit (Bacillus subtilis (strain 168)), P80244; purified B. subtilis ClpP, FRET peptide cleavage, 20 min; Potency, µM (titrated, usually from 57.5 µM), inactives show top-dose activity change, negative = active; 340,000 tested, 1.9% active; AID 651965, 2013; active = well fitted falling curve with a large enough effect; inconclusive = small, poorly fitted or top-dose-only effect; inactive = no such curve, though single readings can be large or run the other way; also: the source files actives as falling curves though it sought activators and does not explain the sign; nearly all actives have a fitted effect of over 65% in size
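ClpP 10 microg/mL final, pH 8 Tris/KCl buffer with BSA, glycerol, Tween-20; compound pinned in; FRET-FV substrate; RT 20 min; Ex320/Em430; ΔFRET vs ADEP 5.8 microM, DMSO, no enzyme.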
An asterisk follows results filed as active; u = inconclusive; x = no result given; [ ] = remark or other dose. Unless noted, calls follow the shape of the dose curve; as a rule, active = well fitted curve in the direction sought with a large enough effect; inconclusive = small, poorly fitted or top-dose-only effect, or another doubt; inactive = no such curve, though single readings can be large; an effect the other way counts as inactive or inconclusive. Potency is read from the fitted curve at half-maximal effect.

SMILES | TDP1 inh | TDP1 cell CPT | TDP1 cell noCPT | ClpP mod
CC[C@]12c3[nH]c4cc(-c5ccco5)ccc4c3CCN1C(=O)[C@@H](CC(=O)NC/C=C(\C)CCC=C(C)C)C[C@@H]2C(=O)N1CCN(C(=O)c2ccco2)CC1 | 4%[56.1 µM] | u | 21µM* | -15%
Cc1ccc(NC(=O)C2CCN(S(=O)(=O)c3c(C)noc3C)CC2)cc1 | 2% | -11% | -20% | 1%
CCOC(=O)c1[nH]c2cc3c(cc2c1NC(=O)CN1CCC(C)CC1)OCO3 | -4% | 18µM* | 11µM* | 11µM*
COc1cccc(CNC(=O)c2sc3ncccc3c2-n2c(C)ccc2C)c1OC | 7% | 10µM* | 13µM* | 4%
O=C(C1CCN(S(=O)(=O)c2cccnc2)CC1)N1CCN(c2ccccc2Cl)CC1 | 1% | u | 21µM* | 1%
Cc1ccc(S(=O)(=O)CCC(=O)N2CCN(c3nc4c(C)c(Cl)ccc4s3)CC2)cc1 | 3% | 2.6µM* | 3.3µM* | -6%
CN(C)/C=C/C(=O)c1ccc(Br)cc1 | -5% | 43% | -7% | x
COc1ccc(-n2nc3c(=O)[nH][nH]c3cc2=O)cc1 | 45µM* | u | -10% | x
COc1ccc(N2CCN(C(=O)CCc3ccc(S(=O)(=O)NCC(C)C)cc3)CC2)cc1 | -1%[56.1 µM] | u | u | 25µM*
CCSc1nnc(NC(=O)c2ccccn2)s1 | 11% | 5µM* | 3.2µM* | 0%
CC1CC(=O)Nc2ccccc2N1C(=O)Cn1cnc2ccccc2c1=O (centres undefined) | 0% | 0% | 0% | 2%
COc1cc(/C=C(\C#N)C(=O)NCC2CCCO2)ccc1OCCC(C)C (centres undefined) | 3% | 21µM* | 16µM* | x
NS(=O)(=O)c1ccc(CCNC(=O)c2cc(=O)[nH]c3ccccc23)cc1 | 9% | -3% | -9% | x
CCOc1ccccc1CNC(=O)c1cc2n(n1)CCCN(Cc1ccc(C)cc1)C2=O | 9% | 16µM* | 15µM* | 1%
O=C(Nc1ccccc1)c1ccc2nc(-c3ccco3)c(-c3ccco3)nc2c1 | 0% | 21µM* | 23µM* | -4%
O=C1NC(=O)C(Cc2ccc(OCCN3COc4ccccc4C3=O)cc2)S1 (centres undefined) | 10% | x | x | x
CCN(CC)S(=O)(=O)c1ccc(N2CCCCC2)c(NC(=O)C2CSC3(C)CCC(=O)N23)c1 (centres undefined) | x | u | u | 2%
O=C1NC(c2cccs2)Nc2sc3c(c21)CCCC3 (centres undefined) | -14% | 4.1µM* | 3.3µM* | -24%
Cc1ccc(C2=NC(C)(C)N=C2SCC(=O)Nc2ccc(Cl)cc2)cc1 | 2% | 21µM* | u | -2%
O=C(CSc1nc2c(oc3ccccc32)c(=O)n1Cc1ccco1)Nc1cccc(Cl)c1 | -2% | u | 21µM* | 12%
OCC1(Cc2ccccc2)CCCN(Cc2ccc3c(c2)OCCO3)C1 (centres undefined) | 0% | -10% | -4% | 1%
Cc1ccc(C)c(NC(=O)c2cc(-c3cc(C)c(C)cc3O)n[nH]2)c1 | x | u | -22% | -3%
COCc1nnc(NC(C)=O)s1 | -7% | 3% | -14% | x
COc1cccc(NC(=O)c2ccc3c(c2)CCN3S(C)(=O)=O)c1 | 4% | u | u | 0%
Cc1ccccc1-c1cnc(C(O)c2cc(Cl)cc(Cl)c2)[nH]1 (centres undefined) | x | u | u | -1%
SMILES | TDP1 inh | TDP1 cell CPT | TDP1 cell noCPT | ClpP mod
N=c1n(CCO)c2ccccc2n1CCOc1ccccc1 | 4% | u | u | -2%
CCOC(=O)N1CCC(N(C(=O)Nc2cccc(OC)c2)C(C)CC)CC1 (centres undefined) | -3% | 21µM* | 10µM* | -2%
Cc1nn(-c2ccccc2)c(C)c1C(=O)OCC(=O)Nc1ccccc1 | -1% | u | -27% | -18%
Cc1ccc(Cl)cc1N1CCN(C(=O)Cn2ncn3cccc3c2=O)CC1 | x | 21µM* | u | 1%
Cc1ccsc1/C=N/NC(=O)c1cccs1 | 3% | 11% | -11% | 0%
Cc1cccc(N(Cc2ccccc2)C(=O)c2cc(S(=O)(=O)N3CCOCC3)ccc2Cl)c1 | 0% | 15µM* | 15µM* | x
Cc1cc(-c2ccccc2)n2nc(N)nc2n1 | x | -2% | 1% | 3%
Cc1ccc(-n2cccn2)c(CN2CCCC(CNC(=O)c3ccc(F)cc3)C2)c1 (centres undefined) | -1% | u | 12µM* | x
CN(Cc1ccc(F)cc1)C(=O)CN1CCN(S(=O)(=O)c2ccc3c(c2)OCCCO3)CC1 | x | -26% | u | -1%
Cc1cc(O)ccc1Nc1nc(-c2sc(N)nc2C)cs1 | 8% | 3% | -14% | 1%
Cn1c2c(c(=O)n(C)c1=O)C(c1ccc(Br)cc1)C(C#N)=C(N)N2 (centres undefined) | x | u | 23µM* | 1%
Cc1ccc(C)c(N2CCN(C(=O)c3cc4c(=O)n(Cc5cccnc5)ccc4nc3C)CC2)c1 | 7% | 23µM* | u | -26%
Cc1nn(-c2ccc(Cl)cc2Cl)c(C)c1C(=O)O | 8% | 0% | -6% | x
O=C(NCCc1csc(-c2cccnc2)n1)c1ccco1 | 2% | -2% | -15% | -23%
O=C(Nc1ccccc1)N1CCCN(c2nccc(C(F)(F)F)n2)CC1 | 0% | 29µM* | u | x
C[C@H]1[C@H](C)CC[C@]2(C(=O)O)CC[C@]3(C)C(=CC[C@@H]4[C@@]5(C)C[C@@H](O)[C@H](O)C(C)(C)[C@@H]5CC[C@]43C)[C@H]12 | 5% | u | u | 1%
CC(C)Nc1nc(NCCN2CCNC2=O)c2sccc2n1 | x | 10% | -1% | u
